Inconclusive results are not listed. Where a call stands in place of a potency, no number is given. Calls of active or inactive are those of the source. The call rests on the fitted dose curve.

The nature of the first experiment: qHTS assay to identify small molecule agonists of the sonic hedgehog signaling (Shh) pathway (AID 1259368).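 Further: NIH/3T3-derived 3T3Gli1-Luc cells carrying a stable Gli1-driven firefly luciferase reporter; nearly all actives have a fitted effect of over 15% in size.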 The following applies: NIH/3T3 Gli1-Luc reporter, luciferase, 24 h, stronger effect = higher value; series mostly up to 92.4 µM. The method in brief:
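Mouse fibroblast (NIH/3T3) reporter cells with stably integrated Gli1-Luc were treated 24 hr with compound; firefly luciferase luminescence served as the read-out.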
In the case of `CCCCCCCCCC[N+](C)(C)[O-]`, the molecule was classed as inactive.
On the same count and under the same terms, for `CO[C@@]1(NC(=O)CSC[C@@H](N)C(=O)O)C(=O)N2C(C(=O)O)=C(CSc3nnnn3C)CS[C@@H]21` the value was “inactive”.
On the same count and under the same terms, the value for `CC(=O)O[C@@]12CO[C@@H]1C[C@H](O)[C@@]1(C)C(=O)[C@H](O)C3=C(C)[C@@H](OC(=O)[C@H](O)[C@@H](NC(=O)OC(C)(C)C)c4ccccc4)C[C@@](O)([C@@H](OC(=O)c4ccccc4)[C@H]21)C3(C)C` was “inactive”; that for `CC1(C)OC[C@@H](COC(=O)CCc2ccc(OC[C@@H](O)CNCCNC(=O)N3CCOCC3)cc2)O1` was “inactive”; that for `Cc1ccc(C(=O)c2ccc(CC(=O)O)n2C)cc1` was “inactive”.
The same measure, in the same setting: the value for `O=S(=O)(O)c1cccc(S(=O)(=O)O)c1` was “inactive”; that for `CCCCCC(C)N` (configuration not stated) was “inactive”.
Consider `CCCCCCCC1CCCC1=O` (configuration not stated), for which the result was inactive.
The same measure, in the same setting: for `CC(=O)N1C[C@H](O)C[C@H]1C(=O)O` the value was “inactive”.
For `CCCOC(=O)CC`, the molecule was classed as inactive.
In the case of `O=C(O)Cc1csc(-c2ccc(Cl)cc2)n1`, the molecule was called inactive.
Consider `Nc1c2c(nc3c1CCC3)CCCC2`, for which the outcome was inactive.
Same read-out and setting: the value for `O=[N+]([O-])c1cncn1CCN1CCOCC1` was “inactive”; that for `C=C(C)C(=O)OCC(O)CO` (configuration not stated) was “inactive”; that for `COCCOC[C@H](CC1(C(=O)NC2CCC(C(=O)O)CC2)CCCC1)C(=O)Oc1ccc2c(c1)CCC2` (some centres not stated) was “inactive”.
On to `CCCCOCCOC(=O)COc1cc(Cl)c(Cl)cc1Cl`, for which the molecule was classed as inactive.
Same read-out and setting: for `Cc1ccc(-c2ccccc2C#N)cc1` the value was “inactive”; for `C[N+](C)(CCOc1ccccc1)Cc1cccs1`, “inactive”.
As for `NC(=O)NC1N=C([O][Al])NC1=O` (configuration not stated), the molecule was called inactive.
On the same count and under the same terms, for `CCOC(=O)COc1cc(-n2ncc(C(F)(F)F)c(C)c2=O)c(F)cc1Cl` the value was “inactive”.
On the same count and under the same terms, for `CCOC(=O)C(=O)CCCCCCl` the value was “inactive”.
With `CC1CCC(CO)CC1` (configuration not stated), the call was inactive.
Still for that read-out and setting: for `Cc1onc(-c2c(Cl)cccc2Cl)c1C(=O)Cl` the value was “inactive”.
With `Cc1nc2ccc(CN(C)c3ccc(C(=O)N[C@@H](CCC(=O)O)C(=O)O)s3)cc2c(=O)[nH]1`, the molecule was classed as inactive.
As for `COC(=O)Nc1ccc(Cl)c(Cl)c1`, the result was inactive.
On the same count and under the same terms, for `NS(=O)(=O)Cc1noc2ccccc12` the value was “inactive”; for `O=S(=O)(O)c1cc(O)c(O)c(S(=O)(=O)O)c1`, “inactive”; for `CC1=NN(c2cccc(S(=O)(=O)O)c2)C(=O)C1`, “inactive”.
Consider `CC(C)(C)c1ccc(-c2ccc(C(C)(C)C)cc2)cc1`, for which the molecule was classed as inactive.
In the case of `CC[N+](CC)(CC)CCOc1cccc(OCC[N+](CC)(CC)CC)c1OCC[N+](CC)(CC)CC`, the molecule was classed as inactive.
Consider `Cc1ccc(-c2ncc(Cl)cc2-c2ccc(S(C)(=O)=O)cc2)cn1`, for which the result was inactive.
Still for that read-out and setting: for `CCCCS(=O)(=O)N[C@@H](Cc1ccc(OCCCCC2CCNCC2)cc1)C(=O)O` the value was “inactive”; for `O=C(c1ccccc1O)c1ccccc1O`, “inactive”; for `CC(=O)N[C@H]1[C@H]([C@H](O)[C@H](O)CO)OC(C(=O)O)=C[C@@H]1N=C(N)N`, “inactive”.
On to `C=C[Si](OC(C)=O)(OC(C)=O)OC(C)=O`, for which the call was inactive.
Turning to `CCOc1c(N2CCOCC2)cnn(C)c1=O`, the result was inactive.
As to `O=C(O)CCSCCC(=O)O`, the outcome was inactive.
On the same count and under the same terms, the value for `CC(C)NNC(=O)c1ccncc1` was “inactive”.

A short description of another experiment: qHTS assay to identify small molecule antagonists of the sonic hedgehog signaling (Shh) pathway (AID 1259369). Further: nearly all actives have a fitted effect of over 45% in size. Further: potency means the concentration at half of the fitted maximal effect. Particulars: NIH/3T3 Gli1-Luc reporter, Shh antagonist, luminescence 24 h; series mostly up to 92.4 µM. The gist of the method:
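Conditioned medium drives Shh signalling in 3T3Gli1-Luc cells; compounds in DMSO co-applied, 24hr at 37 C, then luciferase luminescence.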
In general terms: Quantitative high-throughput screening tests each substance at several concentrations.
Regarding `CCCCCCCCCC[N+](C)(C)[O-]`, the Potency entry is “inactive”.
Same read-out and setting: for `CO[C@@]1(NC(=O)CSC[C@@H](N)C(=O)O)C(=O)N2C(C(=O)O)=C(CSc3nnnn3C)CS[C@@H]21` the value was “inactive”.
The same measure, in the same setting: the value for `CC1(C)OC[C@@H](COC(=O)CCc2ccc(OC[C@@H](O)CNCCNC(=O)N3CCOCC3)cc2)O1` was “inactive”; that for `Cc1ccc(C(=O)c2ccc(CC(=O)O)n2C)cc1` was “inactive”.
Still for that read-out and setting: the value for `O=S(=O)(O)c1cccc(S(=O)(=O)O)c1` was “inactive”; that for `CCCCCC(C)N` (configuration not stated) was “inactive”.
As for `CCCCCCCC1CCCC1=O` (configuration not stated), the Potency result was “inactive”.
As to `CC(=O)N1C[C@H](O)C[C@H]1C(=O)O`, the Potency result was “inactive”.
Take `CCCOC(=O)CC`: the Potency result is “inactive”.
Still for that read-out and setting: the value for `O=C(O)Cc1csc(-c2ccc(Cl)cc2)n1` was “inactive”.
Same read-out and setting: for `O=[N+]([O-])c1cncn1CCN1CCOCC1` the value was “inactive”; for `C=C(C)C(=O)OCC(O)CO` (configuration not stated), “inactive”.
Still for that read-out and setting: for `COCCOC[C@H](CC1(C(=O)NC2CCC(C(=O)O)CC2)CCCC1)C(=O)Oc1ccc2c(c1)CCC2` (some centres not stated) the value was “inactive”; for `CCCCOCCOC(=O)COc1cc(Cl)c(Cl)cc1Cl`, “inactive”; for `Cc1ccc(-c2ccccc2C#N)cc1`, “inactive”.
Take `C[N+](C)(CCOc1ccccc1)Cc1cccs1`: the Potency result is “inactive”.
`NC(=O)NC1N=C([O][Al])NC1=O` (configuration not stated): the Potency entry was “inactive”.
Regarding `CCOC(=O)COc1cc(-n2ncc(C(F)(F)F)c(C)c2=O)c(F)cc1Cl`, the Potency result was “inactive”.
As for `CCOC(=O)C(=O)CCCCCCl`, the Potency result is “inactive”.
On the same count and under the same terms, for `CC1CCC(CO)CC1` (configuration not stated) the value was “inactive”; for `Cc1onc(-c2c(Cl)cccc2Cl)c1C(=O)Cl`, “inactive”.
For the molecule `Cc1nc2ccc(CN(C)c3ccc(C(=O)N[C@@H](CCC(=O)O)C(=O)O)s3)cc2c(=O)[nH]1`, the Potency result is “inactive”.
`NS(=O)(=O)Cc1noc2ccccc12`: the Potency result was “inactive”.
On the same count and under the same terms, the value for `O=S(=O)(O)c1cc(O)c(O)c(S(=O)(=O)O)c1` was “inactive”.
The same measure, in the same setting: the value for `CC1=NN(c2cccc(S(=O)(=O)O)c2)C(=O)C1` was “inactive”.
With `CC(C)(C)c1ccc(-c2ccc(C(C)(C)C)cc2)cc1`, the Potency result was “inactive”.
On the same count and under the same terms, the value for `CC[N+](CC)(CC)CCOc1cccc(OCC[N+](CC)(CC)CC)c1OCC[N+](CC)(CC)CC` was “inactive”.
Regarding `Cc1ccc(-c2ncc(Cl)cc2-c2ccc(S(C)(=O)=O)cc2)cn1`, the Potency entry is “inactive”.
Same read-out and setting: for `CCCCS(=O)(=O)N[C@@H](Cc1ccc(OCCCCC2CCNCC2)cc1)C(=O)O` the value was “inactive”.
Same read-out and setting: the value for `CC(=O)N[C@H]1[C@H]([C@H](O)[C@H](O)CO)OC(C(=O)O)=C[C@@H]1N=C(N)N` was “inactive”; that for `C=C[Si](OC(C)=O)(OC(C)=O)OC(C)=O` was 30.6 µM (active).
Still for that read-out and setting: for `CCOc1c(N2CCOCC2)cnn(C)c1=O` the value was “inactive”.
Regarding `O=C(O)CCSCCC(=O)O`, the Potency entry is “inactive”.
As to `CC(C)NNC(=O)c1ccncc1`, the Potency entry was “inactive”.

The values above are taken from PubChem BioAssay (Tox21).
